From PubChem BioAssay AID488969 (Vanderbilt High Throughput Screening Facility, 2010) come the findings set out here.

SMILES strings stand for the structures. Several values for one entry are separate records, joined by “and”; a condition that tells them apart may be missing. Identical values can stand only once. The full ranking holds about 110,000 compounds; the median of “z-score” is about -0.1, and the highest 2% start at about 2. The list comes from a sample in which the highest values are over-represented; it also holds similar structures and randomly drawn compounds. Activity calls are given as the source filed them.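 The calls were made as follows: active = z-score in the third read window above 3 or below -3; inactive = the rest.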

The target of the test is Metabotropic glutamate receptor 8 (Rattus norvegicus) (UniProt P70579). Nature of the test: rat mGluR8 modulators via GIRK flux, primary screen, cell-based, thallium flux, HTS (AID 488969). As to conditions: HEK293 rat mGluR8, GIRK (G protein-gated inwardly rectifying potassium channel) thallium flux, FluoZin2; at 10 µM; stronger effect = higher value; submaximal glutamate (EC20) added with thallium.
Chain of Metabotropic glutamate receptor 8 (Rattus norvegicus) (P70579 whole entry, looked up): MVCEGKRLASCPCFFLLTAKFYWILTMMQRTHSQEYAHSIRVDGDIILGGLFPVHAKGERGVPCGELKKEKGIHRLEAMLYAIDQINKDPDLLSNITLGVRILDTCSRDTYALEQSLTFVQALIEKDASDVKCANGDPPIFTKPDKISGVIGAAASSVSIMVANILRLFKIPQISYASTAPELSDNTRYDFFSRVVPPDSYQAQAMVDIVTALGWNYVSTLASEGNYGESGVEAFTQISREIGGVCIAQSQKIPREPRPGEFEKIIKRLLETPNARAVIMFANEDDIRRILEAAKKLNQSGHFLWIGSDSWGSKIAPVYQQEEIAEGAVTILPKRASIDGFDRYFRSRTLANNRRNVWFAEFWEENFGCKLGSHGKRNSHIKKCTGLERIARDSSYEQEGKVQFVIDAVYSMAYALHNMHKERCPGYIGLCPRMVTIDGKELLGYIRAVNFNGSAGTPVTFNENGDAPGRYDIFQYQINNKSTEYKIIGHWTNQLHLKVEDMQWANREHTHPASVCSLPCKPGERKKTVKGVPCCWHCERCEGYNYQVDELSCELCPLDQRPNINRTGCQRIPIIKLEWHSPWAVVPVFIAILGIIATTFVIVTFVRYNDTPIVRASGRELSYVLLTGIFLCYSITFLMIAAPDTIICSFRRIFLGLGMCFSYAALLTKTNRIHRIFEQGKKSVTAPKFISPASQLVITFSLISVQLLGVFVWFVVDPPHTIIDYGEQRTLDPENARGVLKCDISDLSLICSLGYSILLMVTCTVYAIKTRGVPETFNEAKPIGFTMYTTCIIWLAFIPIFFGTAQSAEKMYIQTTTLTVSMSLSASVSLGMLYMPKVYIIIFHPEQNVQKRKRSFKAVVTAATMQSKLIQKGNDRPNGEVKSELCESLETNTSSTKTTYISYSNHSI
The molecule `O=C(CN=C1NC(=O)C(c2ccccc2)(c2ccccc2)N1)NCc1ccc(F)cc1` returned a z-score of -0.114. The result for `O=C(O)CC(=O)NC12CC3CC(CC(C3)C1)C2` reads -0.251 and -0.244; that for `O=C(CNc1ccccc1)N/N=C/c1ccc2c(c1)OCO2`, -0.247; that for `O=C(CCc1ccccc1)Nc1cc(Cl)ccc1O`, -0.624. Take `Cc1ccc(NC(=O)Cn2cccc2)cc1Cl`: the z-score is 2.51. For the molecule `Fc1ccc(NC(=S)NN=C2CCCCCC2)cc1`, the z-score is 12 (active). The same measure for `O=C(NCc1nc2ccccc2[nH]1)c1cccc(S(=O)(=O)N2CCOCC2)c1`: 0.567. The result for `COc1ccc(C)cc1NC(=O)Nc1ccc(Br)cn1` reads 0.233. Take `COc1ccc(C(C#N)N2N=C(c3ccccc3)CC2c2ccccc2)cc1OC` (stereo not given): the z-score turned out to be 0.0225. The result for `COc1ccc(CNC(=S)Nc2ccc(OC)cc2)cc1` reads 0.711. The same measure for `O=C(Nc1ccccc1)c1c(F)c(F)c(F)c(F)c1F`: -0.122.

The molecule `Cn1c(=O)n(C)c2cc(S(=O)(=O)N3CCOCC3)ccc21` gave a z-score of -0.185.

The molecule `CCn1cc(Br)c(C(=O)Nc2cccc(Cl)c2)n1` yielded a z-score of -0.412. The result for `Cc1ccc(Cn2nnc3c(=O)[nH]c(C4CCN(S(=O)(=O)c5cc(C)ccc5C)CC4)nc32)cc1` reads 0.616. With `CCC(C)c1ccc(NC(=S)Nc2ccc(OC)cc2)cc1` (stereo not given), the z-score is 0.436. The result for `CCc1nc2c(sc3nc4c(cc32)COC(C)(C)C4)c(=O)n1Cc1ccccc1` reads -0.115; that for `O=C(CSc1ncnc2c1cnn2-c1ccc(F)cc1)NCc1ccc2c(c1)OCO2`, 0.54. The result for `COC(=O)c1ccccc1NC(=O)C1CCC(=O)N1S(=O)(=O)c1ccc(C)cc1` (stereo not given) reads 0.251; that for `CCCC(=O)O[C@@H]1C[C@@H](C)N(C(=O)c2ccccc2)c2ccc(C)cc21`, -0.411; that for `CC1(C)CC(=O)c2c(nc3ccccc3c2N)C1`, -1.01. The result for `N=c1n(Cc2ccccc2)c2ccccc2n1CC(O)c1ccccc1` (stereo not given) reads 0.899; that for `CCCCOc1ccc(C(C)NC(=O)CCS(=O)(=O)Cc2ccccc2Cl)cc1` (stereo not given), 0.131; that for `O=C(CSc1nc2ccsc2c(=O)n1NC(=O)c1ccccc1)Nc1nccs1`, -0.202.

Turning to `O=C(COc1ccc(S(=O)(=O)N2CCOCC2)cc1)Nc1ccccc1C(F)(F)F`, the z-score was 1.25. The result for `Cc1cc(C)c2nc(SC(C)C(=O)NCC(=O)Nc3ccc(F)c(F)c3F)cc(C)c2c1` (stereo not given) reads 7.48 (active); that for `c1cnc(N2CCSCC2)nc1`, -0.316. The same measure for `CCCc1cc(-c2n[nH]c(=S)n2C(C)c2ccccc2)cs1` (stereo not given): 10.9 (active). `COc1ccccc1Nc1nc2nonc2nc1N1CCCCC1C` (stereo not given) returned a z-score of -0.202.

The molecule `O=C(Nc1nnc(-c2ccccn2)o1)c1cccc(Br)c1` registered a z-score of 0.334.

Molecule `CC(Oc1ccccc1)C(=O)NC1CCN(Cc2ccccc2)CC1` (stereo not given) showed a z-score of -2.68. The result for `Cn1c(N2CCOCC2)nc2c1c(=O)n(Cc1ccc(Cl)cc1)c(=O)n2C` reads -0.42. The same measure for `Cc1cc(SC(C)C(=O)NCC(=O)Nc2ccc(F)c(F)c2F)nc2ccccc12` (stereo not given): -0.101; for `Cc1cccc(OCC(=O)Nc2ccccc2C(=O)N2CCOCC2)c1`: -0.0499; for `CC1c2c([nH]c3ccccc23)CCC1C(=O)O` (stereo not given): 0.673. The same measure for `O=C1CCCCC(=O)c2ccccc2N1`: 2.21; for `CC(C)n1cc(NC(=O)c2cc(-c3ccccc3)on2)cn1`: 16.8 (active); for `CCC(C)NC(=O)CN1C(=O)CC(C)(C)S(=O)(=O)c2ccccc21` (stereo not given): 4.26 (active).

In turn, `O=Cc1cccn1Cc1ccc(Cl)cc1Cl` yielded a z-score of -0.152. With `COc1cc(CCN2C(=O)c3cccc4cccc(c34)C2=O)c(S(=O)(=O)N2CCCCCC2)cc1OC`, the z-score was -0.297.

The molecule `O=C(Nc1nccs1)C1C2/C=C\CCCCC21` (stereo not given) showed a z-score of 0.175. The result for `CSc1ccccc1NC(=O)CN(c1ccccc1Br)S(C)(=O)=O` reads 2.04. The same measure for `COc1ccc2c(c1)c1nc3ccccc3nc1n2Cc1ccc(OC(C)C)c(OC)c1`: -0.644; for `CCCCn1c(-c2csc3c2CCCC3)n[nH]c1=S`: 6.19 (active); for `Cc1ccc2nc(N3C(=O)C(O)=C(C(=O)c4ccco4)C3c3cccs3)sc2c1` (stereo not given): -1.09. As for `CCN(CC)C(=S)NC(=O)c1ccc(Cl)cc1Cl`, the z-score was 2.95. `CC(C(=O)Nc1sc2c(c1C(=O)NCC1CCCO1)CCC2)N1C(=O)c2ccccc2C1=O` (stereo not given) registered a z-score of -1. Take `O=c1c2cc(Cl)ccc2[nH]c(=S)n1Cc1ccco1`: the z-score was 16.1 (active). `Cc1occc1C(=O)N/N=C/c1cccs1` yielded a z-score of 0.00925. The result for `CN1CC(=O)N(CC(=O)NCc2ccc3c(c2)OCO3)C1=O` reads -0.14. The result for `O=C(NC(=S)N(Cc1ccccc1)Cc1ccccc1)C1CCCCC1` reads 0.526; that for `COc1ccc(Cn2c(C)c(C)c(C#N)c2NC(=O)Nc2cccc(Cl)c2)cc1`, -0.0483.

On to `Cc1nc2c(-c3ccc(F)cc3)c(C)nn2c(C)c1CCC(=O)N1CCN(c2ccccc2)CC1`, for which the z-score was -0.81. The same measure for `Cc1ccc2nc3ccc(N4CCCCCCC4)nn3c(=O)c2c1`: -0.682; for `O=C(NCc1ccco1)C1CCN(c2ccc(N3CCOCC3)nn2)CC1`: 0.321. `O=[N+]([O-])c1ccc(-c2cn(-c3ccccc3)c(=S)[nH]2)cc1` yielded a z-score of -0.00967. The result for `CCn1c(=O)c(C(=O)NCCc2ccccc2)c(O)c2ccccc21` reads 0.613. The result for `Cc1ccc(S(=O)(=O)N2CCN(c3cc4c(cc3[N+](=O)[O-])n(C)c(=O)n4C)CC2)cc1` reads -0.078. The result for `Cc1cnc(NC(=O)CSc2nc3ccccc3c(=O)[nH]2)s1` reads 2.14; that for `O=C(NC1CCCc2ccccc21)C1CCN(S(=O)(=O)c2ccccc2F)CC1` (stereo not given), -0.424. Take `CC1Cc2cc(/C(O)=C3/C(=O)C(=O)N(CCCn4ccnc4)C3c3ccco3)ccc2O1` (stereo not given): the z-score is -0.193. Take `COc1cc(C(=O)NNC2=CC(=O)CC(C)(C)C2)cc(OC)c1OC`: the z-score is -0.21.

Regarding `S=C(Nc1ccc(Cl)cc1)c1nc2ccccc2[nH]1`, the z-score is 6.95 (active). The same measure for `NS(=O)(=O)c1ccc(CCNC(=O)CSc2ccccc2)cc1`: 0.222.

`CCN(CC)C(=O)C(=O)N/N=C/c1cccs1` yielded a z-score of -0.0972. The result for `CCn1c(=N)n(CC(O)COc2cccc(C)c2)c2ccccc21` (stereo not given) reads 0.778; that for `COc1cccc(-c2nc(Oc3cc(C)cc(C)c3)c3ccccc3n2)c1O`, 0.123. Consider `CCOC(=O)c1c(C)nc2c(c1-c1ccc(Cl)cc1)C(=O)CC(C)(C)C2`, for which the z-score was -1.24.

Molecule `Cc1ccc(C(=O)NC(=S)NNS(=O)(=O)c2ccc(C)cc2)cc1` yielded a z-score of 0.234. The result for `CC1CCN(c2ccc(NC(=S)NC(=O)c3ccco3)cc2)CC1` reads 4.93 (active); that for `CCCCC1CC(CSc2ncn[nH]2)OC1=O` (stereo not given), -0.0735; that for `CCCc1cc(=O)[nH]c(SCC(=O)NC(=O)OCC)n1`, -0.0127.

As to `S=c1[nH]nc(COc2ccccc2)n1/N=C/c1cccs1`, the z-score was 0.649.

As for `COc1ccc(C(=O)NC(=O)N2CCCCC2)cc1`, the z-score is 0.975. The result for `COc1ccc(OCC(=O)NNC(=O)c2cccs2)cc1` reads 0.919. Regarding `C=C(C)C1CC=C(C)/C(=N/NC(=O)COc2cccc3ccccc23)C1` (stereo not given), the z-score is 0.0808. In turn, `COC(=O)c1sccc1NC(=O)CSc1ccc(Cl)cc1` displayed a z-score of 0.289. For the molecule `CCOC(=O)Cc1csc(NC(=S)NC(=O)c2ccc(C)cc2)n1`, the z-score is 8.13 (active). The same measure for `CC(C)c1ccc(C(=O)N2CCCN(C(=O)c3ccc(C(C)C)cc3)CC2)cc1`: -0.119; for `CN(C(=O)c1ccccn1)c1nnc(-c2ccccn2)s1`: 2.29; for `CCOC(=O)c1ccc2ncc(C(=O)OCC)c(NCCN(C)C)c2c1`: -0.571.
